# Laboratory results: PubChem BioAssay (NCATS)
# Unmarked numbers belong to inactive results. Inconclusive results are not listed. Active and inactive are the calls of the source. Unless noted, the call rests on the fitted dose curve; in most records, active means well fitted curve in either direction with a large enough effect (not every such curve was filed as active); inconclusive means small, poorly fitted or top-dose-only effect, or another doubt; inactive means flat fitted curve, though single readings scatter.
# What was measured:
# [1] = AP1 Signaling Pathway (AID 357); conditions: ME-180 AP-1-bla reporter, EGF-induced, beta-lactamase ratio, 5 h; at 17.2 µM (top of the series) unless noted;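 further: ME-180 reporter cells stimulated with EGF at its EC50 level; on the % scale 0 is the no-effect control and ±100 the full control effect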
# Procedure, shortened: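 Modulation of EGF-driven AP-1 transcription was assessed with a beta-lactamase reporter in ME-180 cells. Compound and EC50 EGF were co-incubated 5 hours at 37 °C before 2.5-hour CCF4 loading at room temperature and dual-emission reading.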
# [2] = NFAT Signaling Pathway (AID 444); conditions: Jurkat NFAT-bla M1, carbachol, beta-lactamase ratio, 5 h; at 17.2 µM (top of the series) unless noted;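 further: carbachol stimulus at about its EC50 of 1 µM final; on the % scale 0 is the no-effect control and ±100 the full control effect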
# Procedure, shortened: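 Jurkat cells carrying an NFAT-driven β-lactamase reporter and co-transfected muscarinic M1 receptor were treated with compound plus carbachol (1 uM final, an EC50 level) for 5 h at 37 °C. CCF4 loading followed for 1 h at RT; 460/530 nm ratio gave %activity.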
# [3] = Stat Signaling Pathway (AID 446); conditions: ME-180 (cervical carcinoma) SIE beta-lactamase reporter, IL-6 stimulated, 5 h; at 17.2 µM (top of the series) unless noted;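 further: ME-180 cervical cancer cells given 40 pM IL-6 alongside compound; SIE-controlled beta-lactamase reporter measured as 460/530 nm FRET emission ratio; on the % scale 0 is the no-effect control and ±100 the full control effect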
# Procedure, shortened: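 IL-6/STAT signaling read in ME-180 cells via an SIE beta-lactamase reporter. Stimulus was 40 pM IL-6 (its AC50) for 5 hrs, so both activation and inhibition register.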
# [4] = target: Glucocorticoid receptor (Homo sapiens) (UniProt P04150); assay: GR-GFP Redistribution (AID 450;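 active means compounds whose dose series gives a full or clear partial fitted curve of increased nuclear translocation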; further: potency means the concentration at half of the fitted maximal effect)
# Sequence of Glucocorticoid receptor (Homo sapiens) (P04150 whole entry, looked up): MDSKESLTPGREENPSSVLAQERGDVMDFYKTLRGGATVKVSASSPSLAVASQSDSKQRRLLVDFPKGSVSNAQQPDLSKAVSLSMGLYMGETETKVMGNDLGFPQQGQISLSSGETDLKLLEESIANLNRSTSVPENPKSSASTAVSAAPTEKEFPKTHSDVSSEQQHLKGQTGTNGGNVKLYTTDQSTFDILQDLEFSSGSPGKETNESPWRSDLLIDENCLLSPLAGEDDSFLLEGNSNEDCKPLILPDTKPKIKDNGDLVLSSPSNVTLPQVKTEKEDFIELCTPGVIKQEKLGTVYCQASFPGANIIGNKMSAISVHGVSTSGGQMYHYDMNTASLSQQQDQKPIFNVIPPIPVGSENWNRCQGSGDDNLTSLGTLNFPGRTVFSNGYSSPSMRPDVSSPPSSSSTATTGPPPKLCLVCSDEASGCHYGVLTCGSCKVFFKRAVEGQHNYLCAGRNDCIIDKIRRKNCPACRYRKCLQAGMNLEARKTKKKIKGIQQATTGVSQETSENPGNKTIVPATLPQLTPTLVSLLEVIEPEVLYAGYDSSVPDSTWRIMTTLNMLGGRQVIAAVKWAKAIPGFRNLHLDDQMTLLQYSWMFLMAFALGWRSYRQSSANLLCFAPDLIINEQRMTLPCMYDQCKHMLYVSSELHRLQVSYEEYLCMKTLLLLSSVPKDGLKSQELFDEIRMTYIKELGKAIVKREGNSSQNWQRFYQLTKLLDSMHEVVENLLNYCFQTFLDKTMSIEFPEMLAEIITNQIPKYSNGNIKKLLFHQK
Structure (SMILES),"activity change, negative = inhibition [1] [%]","activity change, negative = inhibition [2]","activity, negative = inhibition [3] [%]",Potency [4] [µM]
C=C1C2(C(=O)Nc3nccs3)CCC(C2)C1(C)C (centres undefined),-7.92,25.1%,-0.516,> 20.6
COc1ccc(OC(=O)c2cc3ccccc3o2)cc1,1.41,-19.7%,10.1,> 20.6
CCOC(=O)C1=C(C)OC(N)=C(C#N)C1c1cc2ccccc2nc1N1CCCCC1 (centres undefined),-11.2,-20.1%,13.8,> 20.6
COn1c(=S)[nH]c2ccccc2c1=O,20.1,11.2%,8.68,> 20.6
Cc1cccc(-c2nc(C#N)c(NC3CCCCC3)o2)c1,-27.9,-26.6%,-7.27,> 20.6
Cn1c(=O)c2c(nc(Br)n2CCSc2nc3ccccc3o2)n(C)c1=O,5.24,1.98%,10.5,> 20.6
O=S(=O)(c1ccccc1)N1CCC(N2CCN(c3ccccc3)CC2)CC1,-9.33,6.66%,5.78,> 20.6
CCOc1ccc(-c2nnc3sc(-c4c(OC)cccc4OC)nn23)cc1,3.89,-3.46%,8.95,> 20.6
Cc1ccc(NC(=O)c2cc(N3CCOCC3)nc3ccccc23)cc1,-15.5,19.3%,-12.2,> 20.6
COc1ccccc1C1/C(=C(/O)c2ccc(C)cc2)C(=O)C(=O)N1Cc1ccco1 (centres undefined),12.8,15.4%,-15.4,> 20.6
COc1ccc(-c2ncncc2-c2csc(C)n2)c(O)c1,2.87,-5.52%,0.893,> 20.6
CN/C(=C/[N+](=O)[O-])NCCSCc1ccc(CN(C)C)o1,-15.4,-27.6%,-3.38,> 20.6
CCOC(=O)c1[nH]c2cc3c(cc2c1NC(=O)CN1CCC2(CC1)OCCO2)OCO3,-29.3,6.91%,-9.66,> 20.6
CCSc1nnc(NC(NC(=O)c2ccco2)(C(F)(F)F)C(F)(F)F)s1,15.1,-7.65%,3.98,> 20.6
O=C(c1cc(N2CCCCC2)nc2ccccc12)N1CCOCC1,-15.6,-13.8%,4.94,> 20.6
CN=c1sc2ccccc2n1CC(O)COc1ccccc1 (centres undefined),-17.6,-17.8%,-0.403,> 20.6
C=C(C)C1Cc2c(C)nn(-c3nc(C)cc(C)n3)c2C1 (centres undefined),-4.28,10.4%,0.182,> 20.6
CC(=O)N1CCN(C2c3cccc4cccc(c34)C2NS(=O)(=O)c2ccccc2)CC1 (centres undefined),-3.48,-9.38%,2.23,> 20.6
CSC(=Nc1ccccc1)C1=C(O)COC1=O,3.1,4.52%,-5.43,> 20.6
CCCCCC(=O)N1CC2(CC)CN(C(=O)CCCCC)CC(CC)(C1)C2=O,-3.04,-17.5%,4.63,> 20.6
Cc1[nH]c(=O)[nH]c(=O)c1S(=O)(=O)N1CCCC1,11.7,-7.3%,12,> 20.6
CCN(CC)c1nc(C)c2c(c1C#N)CC(C)(C)OC2,-7.83,-24.4%,7.18,> 20.6
Nc1cccc(C(=O)O)c1,8.42,20.2%,4.89,> 20.6
CC1(C)Cc2c(sc3c4nnnn4c4nnnn4c23)CO1,-28.3,-96.8% (active),-26.4,> 20.6
COc1ccc(Cl)cc1N=Cc1c(O)cc(C)oc1=O,-3.56,-6.83%,5.26,> 20.6
C=C(C)CSc1nc(N)c2c3c(sc2n1)CCC3,-27.1,-3.51%,4.14,> 20.6
